TDP1 cell noCPT: qHTS for Inhibitors of human tyrosyl-DNA phosphodiesterase 1 (TDP1): qHTS in cells in absence of CPT; DT40 Tdp1-/- hTDP1 cells, no CPT, ATP luminescence, 48 h; Potency, µM (doses to about 46.2 µM), without a hit: at the highest dose activity change, negative = growth inhibition, usual class: inhibitors; hit rate 15% among 420,000; further: on the % scale 0 is the no-effect control and ±100 the full control effect; nearly all actives have a fitted effect of over 55% in size
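A cellular qHTS used chicken DT40 cells lacking endogenous Tdp1 but carrying stably transfected human TDP1. Compounds were applied without camptothecin, and cell growth kinetics were judged by ATP-dependent luminescence after ≥48 hr.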
TDP1 inh: inhibitors of human tyrosyl-DNA phosphodiesterase TDP1; Q9NUW8; recombinant TDP1, AlphaScreen DNA substrate cleavage; Potency, µM (doses to about 130 µM), for the others: at the highest dose activity change, negative = inhibition, actives largely listed as inhibitors; hit rate 0.28% among 350,000; further: on the % scale 0 is the no-effect control and ±100 the full control effect; nearly all actives have a fitted effect of over 40% in size
Target sequence (Q9NUW8 whole entry, looked up): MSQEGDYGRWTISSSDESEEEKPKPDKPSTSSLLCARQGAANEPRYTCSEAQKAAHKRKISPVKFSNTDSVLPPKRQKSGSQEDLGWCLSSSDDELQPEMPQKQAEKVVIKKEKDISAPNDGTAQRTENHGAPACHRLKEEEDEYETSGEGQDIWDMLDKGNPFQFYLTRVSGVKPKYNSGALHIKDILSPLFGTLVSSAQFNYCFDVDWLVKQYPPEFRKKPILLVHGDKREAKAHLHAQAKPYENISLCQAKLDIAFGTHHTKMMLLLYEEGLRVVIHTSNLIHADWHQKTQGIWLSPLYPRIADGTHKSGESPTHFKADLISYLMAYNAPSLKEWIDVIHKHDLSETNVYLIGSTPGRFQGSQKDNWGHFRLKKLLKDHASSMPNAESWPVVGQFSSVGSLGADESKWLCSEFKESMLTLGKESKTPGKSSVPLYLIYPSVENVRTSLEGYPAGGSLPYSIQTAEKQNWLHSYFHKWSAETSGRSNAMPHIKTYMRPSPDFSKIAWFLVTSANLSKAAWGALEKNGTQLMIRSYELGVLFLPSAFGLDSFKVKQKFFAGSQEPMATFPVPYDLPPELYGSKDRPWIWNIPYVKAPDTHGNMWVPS
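AlphaScreen read-out: signal falls as enzyme removes the 3' tyrosine-FITC from a 5'-biotinylated DNA oligo (15 nM, 5 min, RT). Enzyme was E. coli-made recombinant Tdp1 at 1 nM, exposed to compound for 15 min beforehand; beads 10 ug/ml, 10 min.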
TDP1 cell CPT: DT40-hTDP1 cell growth loss with CPT; chicken DT40 Tdp1-/-;hTDP1 cells + 20 nM CPT, ATP luminescence, 48 h; hit rate 12% among 420,000; Potency, µM (series often up to 46.2 µM), for inactives: top-dose activity change, negative = growth inhibition, actives largely listed as inhibitors; AID 686979; further: on the % scale 0 is the no-effect control and ±100 the full control effect; nearly all actives have a fitted effect of over 55% in size
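Chicken DT40 Tdp1-/- cells complemented with human TDP1, 400 cells/well, exposed to compounds plus 20 nM camptothecin for at least 48 h at 37 C; viability read as ATP content by CellTiter-Glo luminescence.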
ClpP mod: qHTS Assay for Activators of ClpP; hit rate 1.9% among 340,000; Potency, µM (highest dose often 57.5 µM), for the others: at the top dose activity change, negative = active; purified B. subtilis ClpP, FRET peptide cleavage, 20 min; ATP-dependent Clp protease proteolytic subunit (Bacillus subtilis (strain 168)), P80244; active means well fitted falling curve with a large enough effect; inconclusive means small, poorly fitted or top-dose-only effect; inactive means no such curve, though single readings can be large or run the other way; further: the source files actives as falling curves though it sought activators and does not explain the sign; nearly all actives have a fitted effect of over 65% in size
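ClpP 10 microg/mL final, pH 8 Tris/KCl buffer with BSA, glycerol, Tween-20; compound pinned in; FRET-FV substrate; RT 20 min; Ex320/Em430; ΔFRET vs ADEP 5.8 microM, DMSO, no enzyme.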
* hit, by the source's call; ? = inconclusive; · = no result given; ! = not confirmed by another sample; [ ] = dose if it differs, or a comment. An excerpt weighted towards active compounds, which were near 17% of everything screened. Unless noted, the call rests on the fitted dose curve; in most records, active means well fitted curve in the direction sought with a large enough effect; inconclusive means small, poorly fitted or top-dose-only effect, or another doubt; inactive means no such curve, though single readings can be large; an effect the other way counts as inactive or inconclusive. Potency means the concentration at half of the fitted maximal effect.

SMILES | TDP1 cell noCPT | TDP1 inh | TDP1 cell CPT | ClpP mod
CCOC(=O)c1[nH]c2ccccc2c1NC(=O)c1ccc(Br)cc1 | -23% | 0% | -22% | -5%
CCOC(=O)[C@@H]1[C@H]2COc3ccccc3[C@H]2N2C(=O)N(c3ccc(C(F)(F)F)cc3)C(=O)[C@]12C | 15µM* | · | 18µM* | 0%
CCOC(=O)Cc1ccc(NC(=O)NCc2ccc3c(c2)CCN3C(=O)CC)cc1 | -4% | 4% | -17% | 3%
COc1ccc(-c2nc3ccc([N+](=O)[O-])cc3o2)cc1 | -19% | -3% | -17% | 1%
COc1ccc(CCNC(=O)CCn2c(=O)c3cccn3c3ccc(F)cc32)cc1OC | 16µM* | 4% | ? | -8%
CCN(Cc1ccccc1)C(=O)c1cccc(S(=O)(=O)N2CCN(c3ccc(F)cc3)CC2)c1 | 16µM* | 1% | 18µM* | -9%
CCOC(=O)c1sc(NC(=O)c2c(C)nn(Cc3ccccc3)c2C)cc1C | ? | 6% | 16µM* | -23%
C/C(=N\NC(=S)Nc1cccc(C)c1)c1ccco1 | ? | 3% | ? | ·
Nc1c(NC2CCCCC2)c2ccccc2oc1=O | 16µM* | -5% | ? | -6%
Cc1nc2ccc(NC(=O)c3ccc(S(=O)(=O)N(C)C)cc3)cc2s1 | 3% | 1% | -16% | -1%
COc1ccc(C(C#N)=Cc2cccc(OC)c2OC)cc1 | 23µM* | · | ? | -16%
CSc1ncccc1C(=O)OCC(=O)N(C)Cc1ccc(C)cc1 | ? | · | ? | 0%
CC1(C)CC(=O)C=C(NCCN2CCN(C(=S)NC3CCCCC3)CC2)C1 | -1% | 0% | 28% | ·
NS(=O)(=O)c1ccc(CCNC(=O)c2cc(-c3ccccn3)nc3ccc(Br)cc23)cc1 | ? | -3% | ? | ·
Cc1ccc(CN2CCN(C(=O)c3cccc4ccccc34)CC2)cc1 | 23µM* | · | ? | ·
O=C(Nc1ccncc1)C1CC1c1ccccc1 (stereo unspecified) | ? | 2% | 16µM* | 4%
COc1ccc(S(=O)(=O)c2c(Nc3cccc(C)c3C)sc(C(=O)c3ccccc3)c2N)cc1 | 3.3µM* | 0% | 2.9µM* | -24%
CCOc1ccc2nc(N/C(N)=N/C(=S)Nc3cccc(OC)c3)nc(C)c2c1 | ? | 10% | ? | ·
COc1ccc(C(CCNCc2ccc(N(C)C)cc2)c2ccccc2)cc1 (stereo unspecified) | 21µM* | · | 21µM* | ·
CCCC(NCC(O)COc1ccc(-c2ccccc2)cc1)c1ccccc1 (stereo unspecified) | 4.1µM* | -3% | 7.3µM* | 0%
CN(c1ccc(F)cc1)S(=O)(=O)c1ccc(Cl)c(C(=O)NC2(C)CCS(=O)(=O)C2)c1 (stereo unspecified) | ? | 0% | -22% | 0%
O=C(OCC(=O)N1CCOCC1)c1cc(-c2ccccc2)nc2ccccc12 | 2% | -2% | -7% | ·
Cc1nc2ccc(S(=O)(=O)N(CC(=O)Nc3cccc(Cl)c3)Cc3ccccc3)cc2s1 | 16µM* | 3% | ? | -5%
Nc1nc(N)c(-c2cccc(C(F)(F)F)c2)c(Cc2cccc(C(F)(F)F)c2)n1 | 1.3µM* | · | 2.9µM* | 1%
CCOC1=C2[C@@H](CN(S(=O)(=O)c3ccc(C)cc3)[C@H]2c2cccc3ccccc23)[C@H]2C(=O)N(c3ccccc3)C(=O)[C@H]2C1 | -23% | · | 1% | -5%
SMILES | TDP1 cell noCPT | TDP1 inh | TDP1 cell CPT | ClpP mod
Cc1nc(C)c(/C(O)=C\c2nc3ccc([N+](=O)[O-])cc3oc2=O)o1 | ? | · | -18% | 1%
Cc1ccc(S(=O)(=O)N2CCOCC2)cc1C(=O)N1CCC(Cc2ccccc2)CC1 | 15µM* | 10% | ? | ·
O=C1c2ccccc2C(=O)N1c1ccc2ncccc2c1 | -1% | -14% | 0% | -4%
CCCC(=O)OCc1cnc(C)c2oc(=O)c(C(=O)Nc3ccccc3)cc12 | · | 1% | · | 1%
COc1ccc(-c2nc3c4ccccc4[nH]c(=O)n3n2)cc1 | ? | -1% | ? | 32µM*
CC(C)CCn1c(CN2CC(C)OC(C)C2)nc2c1c(=O)n(C)c(=O)n2C (stereo unspecified) | -1% | · | -2% | -1%
O=C(NCC(=O)N(c1cccc(F)c1)C(C(=O)NC1CCCC1)c1cccnc1)c1cccs1 (stereo unspecified) | -3% | 0% | -3% | 0%
C[C@@H](c1ccccc1)N1C[C@H](COCc2ccccc2)Oc2cc(N3CC[C@@H](O)C3)ccc2S1(=O)=O | ? | · | ? | -7%
O=C1CCOc2cc(OCc3ccccc3)ccc21 | -9% | 5% | 7% | -19%
CCN(CC)C(=O)c1sc2c(c1C)c(=O)n(CCc1ccccc1)c(=O)n2Cc1cccc(Cl)c1 | 15µM* | -4% | 23µM* | 0%
c1ccc2c(c1)oc1c(NCCN3CCOCC3)ncnc12 | -13% | 1% | -13% | -9%
CC(=O)Nc1cccc(-c2csc(C(C)(NC(C)=O)c3ccccc3)n2)c1 (stereo unspecified) | ? | · | 26µM* | -3%
Cc1ccc(NC(=O)C(=O)NCC2OCCc3ccccc32)cc1 (stereo unspecified) | 2% | 5% | -25% | -2%
Cc1nn(C)c(C(=O)NCc2ccc(Cl)cc2)c1Cl | 4.1µM* | 1% | 4.1µM* | 2%
Cc1nn(CC(=O)N2CCN(c3ccccc3)CC2)c(=O)c2cc3cc(F)ccc3n12 | -1% | 7% | 19% | -9%
Oc1[nH]c2c(Cl)cc(Cl)cc2c1N=NC(=S)NCC1CCCO1 (stereo unspecified) | 4.6µM* | 7% | 3.7µM* | 1%
CN1CCN(C(c2ccc(Br)cc2)c2cc(Cl)c3cccnc3c2O)CC1 (stereo unspecified) | 15µM* | 10% | 16µM* | ·
CCOc1ccc(NC(=S)N2CCN(C/C=C/c3ccccc3)CC2)cc1 | 18µM* | 5% | ? | ·
O=C1c2ccccc2C(=O)N1Cc1ccco1 | 17% | 3% | 8% | -2%
CC[C@]1(C(=O)OC)[C@H]2C(=O)N(Cc3ccccc3)C(=O)[C@H]2[C@H]2CN=C(SC)N21 | -17% | 1%[56.1 µM] | -14% | 0%
O=C(/C=C/c1cc(Br)ccc1O)c1ccco1 | 2.6µM* | · | 6.5µM* | -1%
CCC(=O)N[C@@H]1c2ccccc2C2(CCN(Cc3cnc(N(C)C)s3)CC2)[C@H]1OC | -3% | · | 35%[9.04 µM] | ·
CN(CC(=O)Nc1ccc(Cl)cc1)C(=O)c1cccc(S(=O)(=O)N2CCN(Cc3ccccc3)CC2)c1 | 5.2µM* | 6% | 5.8µM* | 1%
CCc1ccc(-c2nn(-c3ccc(OC)cc3)c3c2cnc2ccc(OC)cc23)cc1 | 6.5µM* | 2% | ? | ?

From PubChem
